The supplement of paper PMC12632987
Over roughly 4,500 sequences, “median log2 fold change of GCK-ALFA target abundance (FLAG IP / Myc IP barcode read proportion)” has its median near 0.078; the lowest 2% begin near -0.6. Only a selection was taken, and the lowest values are over-represented in it overall.

B1: GBRAP_43_5749 (protein)
chain: DEELVAGAVEFTLLAAEDPSISPETVLRAFKATLDLIADTGVRLEEELVAAAAAVAKRLSPEQVEALIEHIKELAAASPEVKETFEAAEEVLRAELAKRR
B2: GBRAP_150_3886 (protein)
chain: DLETALTIASSALDILEATIEDGPKLLEHALKLTKALVDEVKDFSEELQKLAKEALKKIEEAIKLVKAGGKPEEIKKLLEEAAKLLEELEKLLEKKIEEE
B3: GBRAP_52_5963 (protein)
chain: MEARMEALLDELLALRRAGDEAGAEALAREIAETLDDEELRLLGDVLVARIRASDLETAELLLDLAIMLADVLEELGRDPRLASDLLGRAAAAAYALEQA
B4: GBRAP_83_6915 (protein)
chain: MKEITVAAVGDHIDEAFDAAIDLKKEGVEKIIVEAIIKPEEVPRLLEAVKRALEAGVNLELEVFLEGATEEEAEEVEKKLKEIAKEAGKEVKVTVEVIEP
B5: GBRAP_9_7146 (protein)
chain: MEEMVEKIREVMEDAFEEVREIVPEEVKPLVDELREEALKRFEEVVADKSKTKEEIREAAKELIEEFTERVSEKVSPEIAKMVEAIGLTAKLEIEEIYEE
B6: GBRAP_11_2904 (protein)
chain: KKEKLEKLAELLKKAVALLKELLAKGTDDEKLHAEALKVAEEALKLAKEVLDESDVELAEEAVELLKQAKADPANAAQYVQQALAIFSVLEGQVLLKIEE
B7: GBRAP_96_7096 (protein)
chain: MLEEAEALVRELIAALDTDPERARALAERLLEFPVEVVTEAIVRVVKDPADAAKLAELLLELGDEKAEEVLLEAAEKAPGDISKAIIDAMQAYEEAKEAA
B8: GBRAP_184_5075 (protein)
chain: SVREETIRVENVEEARAKMAALAERVRDHRGDLVVLVEMPEADLEIMRAVLEGLAAILAAGYARRVTVGFDAEVTEEQVDEAVALADRLGVNVVLPLKEE
B9: GBRAP_125_3111 (protein)
chain: DMEEVLEALAIVLRALGFDDDEIEEALELARRYGIKGTMIAVALAEGYEEVADLLEKLTEEEVKQALLETAAAIKANPELTPEEVKELLEEVLKKLLAAS
B10: GBRAP_160_4005 (protein)
chain: SAEIEALIKEIEELVKETKEWMKGLSPEERLTLARGMVGEIIQLAIDSPAVSDETEDKIAEIGDETIARLEANANASLEVWEKILDDYLEKVKELLKSDE
B11: GBRAP_11_2908 (protein)
chain: KKEKLKEAAKLAEKAAKLIEQLIKNGADDKELWAEAEKAAEELLKLAKEYLDESTVELAEYALELLKKAQADPKNAQQYLNEALATVRVILGQILLAIEE
B12: GBRAP_78_6697 (protein)
chain: EVEELLEKALELLDQALKLSKQLPEDLRNEVTYHLVEAITDLEEAIEEGADLEELKEALEHLDKAIALVKANDTPLTQPLLKLLTEAKKLLEEAIKKLEE
B13: GBRAP_125_3109 (protein)
chain: SEDELLAALRALARALGFSEEEAEEAAELARRFSLRQTLYAIFLAEGEEELADLVEQLTEEQARAALAALAAWLAAHPDATKEEVLAQARAILEAELARA
B14: GBRAP_9_7186 (protein)
chain: MQEKKEKILEEVKEELELAIEVAPEEYKELIKEKTEEVLKELEKAVKDENTTLEELLKKLEELFEKLIEIAKKNVPKETYLQIEAILGTAILSAEEIIEE
B15: GBRAP_26_5464 (protein)
chain: MEEAFREASDRVDEIAAKLSNPEAAAAVRAEADTILLELEERIEAGEDIEKAVKEAEEEFLKEAREIGKEEGLPEEEIERLEKELSEVFKELEERLKKAK
B16: GBRAP_160_4038 (protein)
chain: NEKLEKLAKFAEEVFKEAEELIKGTTVEEAAVIVDVATGEIIMEAVELGIDNDELEDFIDEIGDEAVAYLLAHPDLTEEEIQALVKEAKEKILKKIKEAS
B17: GBRAP_160_4037 (protein)
chain: NEKLKKLKKFAEEVFEEAKELVEGTSVEEAAVIIDVAAGEIIMEAVELGIDDDELEDFIDEIGDEAVAYLLAHPDLSEEEIKELIEEAREKVLEKIDEAE
B18: GBRAP_52_6009 (protein)
chain: MREELRERLEEALALVRAGRLEEARALVTELVESLDEEELELLIELLAEMAREAAPEDFDAVWTLAELVAEEMRRAGKDEVLADLLEARVAAALYEAEQR
B19: GBRAP_52_5877 (protein)
chain: MLEEAVKLLEEAVKAKKEGKEKELKEILKKIVEEFSEETILAAVKKLAEKVLTKSLEEAEAFYETVELLSDILLEAGKSEEIASLMEAIAGATLYTVEQK
B20: GBRAP_11_2629 (protein)
chain: KKEILKKKAELAKKLAEKVEKLLKEGVDNEELLKEIEKLLKEIAELTEKYGTEADKSLVEVAKELFEEAKKDKENKEKYLKELLAAAKVLEGDYLLEIEE
B21: GBRAP_35_5618 (protein)
chain: MSDEELTDMLVDLIEDATAAVPDVSVETLAAIAASLSRAVRSLAEELAGNAENLRRLADAVEALRDAIERHHGDDPLAQETIAALTATAEEIRARAAASE
B22: GBRAP_160_4664 (protein)
chain: SEEIEKLLEEIRELLLETLDWTKDLDPASREALLRAAVGDVLQLLFENPLVTDEVEDYAEEVLEEMREYVLANPDLTDEEREALVDEVVDKIREKILEES
B23: GBRAP_11_2937 (protein)
chain: EKEKLKKAQELAKEAQELLKKIQKAGKLDEELLKKAQELLKKAAELAKELGLEEEQKDLELAQELLEEVQKAGKLDETKVAAAQALVFDVAHELEEKLEE
B24: GBRAP_52_6133 (protein)
chain: MREELREKVLELLELVKAGKLEEAKKRLLKIAKELSDEELREFAREFAEVVRELPPEDLDAAAELLELAEEALEEAGRPEELISLLIGEGARALYEVEQR
B25: GBRAP_11_2673 (protein)
chain: MKEKLLEAAELAEKAAKLVEELIKEGVDNEELLKELKKLLEELKKLAKEYLSKALQKDVEVAEELFKELLEDEENRLEYAEQLLAALRVLEGNLLLEADE
B26: GBRAP_52_6314 (protein)
chain: MSERMEELARRLLELMLAGDEEGARALIRELVKTLSEEELLLLAEELARLAKTLDAEGLDALARLLELIEDEMEEEGVDERIIAEIRGIIITAIYEAEQR
B27: GBRAP_53_6413 (protein)
chain: AEAEIAALRAEVKATARAAAAADEATLAALVAEIGALLAALKAAGMPDEELTALAEEVARTLRAAGAPDSALVALAGHLAALGLEEATAAVAEEAVEELE
B28: GBRAP_35_5549 (protein)
chain: DSDREIAEMLVDTIEDIVEALPDVSEEDKIALAKAAIRLARDLVELKPKDEELIKRAIEALERIKEILEESDLPEEDKEELIEEIEELIEELKKLLEENK
B29: GBRAP_35_5548 (protein)
chain: DSDEETAEMLVDTIEDIVEALPDVSEEDRVALAEAALRLARDLVELQPKNKELIKRAIEALERIKEIIEESDLPEEVRERLVREIEELIEELKKILEENE

Target: GABARAP, O95166
Assay: median log2 fold change of GCK-ALFA target abundance (FLAG IP / Myc IP barcode read proportion) (log2 ratio); each designed protein is fused to an ALFA-tag nanobody in HEK293 cells to bring the named protein to FLAG-tagged glucokinase (GCK); Myc marks an untargeted standard; higher = target protein stabilised (more abundant)
Conditions: target protein: 3xFLAG-MCP-GCK-ALFA reporter; HEK293 landing pad (RPLP)
Procedure, shortened: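 An ALFA-nanobody-fused binder library was recombined into HEK293 landing-pad cells and induced with 2 μg mL^−1 doxycycline. Cells were transfected with a plasmid expressing a FLAG-tagged target and a Myc-tagged standard. After 48 h, lysates underwent anti-FLAG and anti-Myc immunoprecipitation, and circular RNA barcodes were reverse transcribed, amplified and sequenced. Target abundance is the per-binder median log2 ratio of FLAG to Myc barcode read proportions. Barcodes needed ≥10^−7 proportion in both replicates, binders ≥3 barcodes per replicate, and a 10^−6 pseudocount was added; the two replicates were pooled.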

Sequence of GABARAP, O95166 (O95166 whole entry, the tested form may be a part): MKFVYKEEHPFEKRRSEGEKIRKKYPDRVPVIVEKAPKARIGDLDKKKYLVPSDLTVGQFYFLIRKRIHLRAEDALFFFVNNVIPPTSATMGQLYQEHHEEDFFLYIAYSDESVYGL

Binder	median log2 fold change
B1	0.142
B2	0.00752
B3	-0.635
B4	0.19
B5	0.209
B6	0.354
B7	0.123
B8	0.0908
B9	-0.903
B10	0.201
B11	0.209
B12	0.0855
B13	-0.77
B14	-0.362
B15	0.274
B16	-0.621
B17	-0.581
B18	-0.0383
B19	0.168
B20	0.182
B21	-1.48
B22	-0.406
B23	0.139
B24	0.086
B25	0.0764
B26	-0.236
B27	0.295
B28	-0.761
B29	-0.485
